Active and inactive are the calls of the source. How the source made its calls: active means hit-call score of the fitted dose curve at least 0.9, where 1 is the maximum; inactive means score below 0.9.
These compounds were tested on Matrix Metallopeptidase 9 (MMP9), MMP9 (gene 4318) (assay: BSK_KF3CT_MMP9: BioMAP Diversity Plus: KF3CT Assay for Matrix Metallopeptidase 9 (MMP9) Biomarker Activity (AID 2283074;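 on AC50: MMP9 protein level quantified by ELISA in the co-culture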)). Conditions: primary human keratinocytes with fibroblasts; actives raise or lower the signal.
Method in brief: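 Human keratinocyte/foreskin fibroblast co-culture; compound added; 24 h; MMP-9 by ELISA; bidirectional fit vs DMSO baseline.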

Compound	outcome	AC50
O=C(O)C(Cl)(Cl)Cl	inactive	–
Oc1cccc2cccnc12	–	2.46 µM (active)
CC(=O)OC(c1ccccc1)C(Cl)(Cl)Cl (centres undefined)	inactive	–
C[C@]12CCC(=O)C[C@@H]1CC[C@@H]1[C@@H]2CC[C@]2(C)[C@@H](O)CC[C@@H]12	inactive	–
COP(=S)(OC)Oc1ccc(Sc2ccc(OP(=S)(OC)OC)cc2)cc1	–	10.4 µM (active)
C(=NC1CCCCC1)=NC1CCCCC1	–	12.6 µM (active)
COc1cc(OC)nc(NC(=O)NS(=O)(=O)c2ncccc2C(=O)N(C)C)n1	inactive	–
CC12CC1(C)C(=O)N(c1cc(Cl)cc(Cl)c1)C2=O (centres undefined)	inactive	–
COC(=O)c1sccc1S(=O)(=O)NC(=O)Nc1nc(C)nc(OC)n1	inactive	–
C=C(C)C(=O)[O][Sn]([CH2]CCC)([CH2]CCC)[CH2]CCC	–	0.148 µM (active)
CC(C)(C)c1cc(O)ccc1O	–	29.5 µM (active)
CC(C)(c1ccccc1)c1ccc(O)c(C(C)(C)c2ccccc2)c1	–	2.41 µM (active)
CCCCCCCCc1ccc(O)cc1	–	28.8 µM (active)
O=C(Nc1ccc2[nH]ccc2c1)c1cc2cc(F)ccc2n1Cc1cccc(F)c1	–	4.6 µM (active)
O=C(OC1CCCCC1)c1ccccc1C(=O)OC1CCCCC1	–	9.72 µM (active)
C=CC(=O)OCCCCCC(C)C	inactive	–
CC(C)(C)CC(C)(C)c1ccc(O)cc1	–	9.64 µM (active)

Compound	outcome	AC50
CCNc1nc(NC(C)(C)C)nc(SC)n1	inactive	–
CC(=O)[O][Hg][c]1ccccc1	–	0.189 µM (active)
Nc1cccc2ccccc12	–	20 µM (active)
ClCC(Cl)CCl	inactive	–
CCOP(=S)(OCC)Oc1nc(Cl)c(Cl)cc1Cl	inactive	–
CCOP(=S)(OCC)SCSP(=S)(OCC)OCC	inactive	–
CCOP(=S)(OCC)SCCS(=O)(=O)CC	inactive	–
CCOP(=S)(OCC)Oc1ccc(S(C)=O)cc1 (centres undefined)	inactive	–
COC[C@H](C)N(C(=O)CCl)c1c(C)csc1C	inactive	–
ClC(Cl)=C(Cl)C(Cl)=C(Cl)Cl	–	28.9 µM (active)
COC(=O)Cc1ccccc1	inactive	–
O=[N+]([O-])c1ccc(O)c([N+](=O)[O-])c1	inactive	–
Nc1ncc([N+](=O)[O-])s1	inactive	–
NC(=S)Nc1ccccc1	inactive	–
CCC(C)(C)c1ccc(O)c(C(C)(C)CC)c1	–	10.3 µM (active)
O=C(O)CCC(F)(C(F)(F)F)C(F)(F)F	inactive	–
CCCCC(CC)CO[N+](=O)[O-] (centres undefined)	–	34.7 µM (active)

Reference: PubChem BioAssay (EPA / NIEHS)
